About 79,000 compounds went through this panel and 15% of them were active in at least one assay; those are over-represented in the sample as a whole. Cut-off read from the data, not from the text of the source: active = growth inhibition above about 70%; inactive = the rest.
What was measured:
[1] = NCI Yeast Anticancer Drug Screen. Data for the rad50 strain (AID 155);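 note: 0% = growth of vehicle-only cultures of the same strain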; conditions: S. cerevisiae rad50 strain growth inhibition; at 50.0 µM; active compounds read high
Summary of the method: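 A DNA repair-deficient yeast mutant serves as the test organism; compound-induced growth inhibition is calculated against vehicle-treated cells.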

[2] = NCI Yeast Anticancer Drug Screen. Data for the mec2-1 strain (AID 157); conditions: S. cerevisiae mec2-1 strain, at 50.0 µM, active compounds read high
Summary of the method: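 Cells of the genetically defined mec2-1 yeast strain are incubated with test compound. Inhibition of growth is calculated against vehicle-treated controls.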

[3] = NCI Yeast Anticancer Drug Screen. Data for the sgs1 mgt1 strain (AID 161);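 note: 0% = growth of cultures given vehicle only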; conditions: S. cerevisiae sgs1 mgt1 strain, at 50.0 µM, active compounds read high
Summary of the method: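 Genetically altered yeast, compound exposure, growth inhibition relative to vehicle.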

[4] = NCI Yeast Anticancer Drug Screen. Data for the cln2 rad14 strain (AID 165);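 note: 0% = growth equal to vehicle treated cultures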; conditions: S. cerevisiae cln2 rad14 strain, at 50.0 µM, active compounds read high
Summary of the method: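 The screen exposed genetically defined yeast (cln2 rad14) to test compounds and scored growth inhibition relative to vehicle-treated controls.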

[5] = NCI Yeast Anticancer Drug Screen. Data for the bub3 strain (AID 167); conditions: S. cerevisiae bub3 mutant strain, at 50.0 µM, active compounds read high
Summary of the method: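 Inhibition values come from growth of compound-treated mutant yeast normalised to vehicle-treated controls.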

[6] = NCI Yeast Anticancer Drug Screen. Data for the mlh1 rad18 strain (AID 175); conditions: S. cerevisiae mlh1 rad18 strain growth inhibition; at 50.0 µM; active compounds read high
Summary of the method: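 Compound-treated yeast growth, normalised to vehicle controls. Strain bears defined DNA repair mutations.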

Measured: growth inhibition

NCCCCCCCCCCC(=O)O
inactive: [1] -7.25% | [2] -7.6% | [3] -10.7% | [4] -11.2% | [5] -5.9% | [6] -2.8%

CC(C)C1=CC2=CCC3C(C)(COC(=O)CSC(C)(C)C)CCCC3(C)C2CC1 (stereo unspecified)
inactive: [1] 14.2% | [2] -2.25% | [3] 31.6% | [4] 18.6% | [5] -1.9% | [6] 20.2%

S=c1nc[nH]c2c1ncn2C1OC(COCc2ccccc2)C(OCc2ccccc2)C1OCc1ccccc1 (stereo unspecified)
inactive: [1] 31.2% | [2] 15.1% | [3] 17.4% | [4] 14.7% | [5] 2.1% | [6] 5.9%

C/C(=N\NC(=S)NC(C)C)c1nc2ncccc2[nH]1
inactive: [1] -14.5% | [2] -17.6% | [3] -56.6% | [4] -28.8% | [5] 17.5% | [6] -25.8%

O=[N+]([O-])c1cccc(/C=C/C=C/c2ccc(Cl)c(Cl)c2)c1
inactive: [1] 7.65% | [2] 9.3% | [3] 30.3% | [4] 3.65% | [5] 28.2% | [6] 4.1%

O=C(O)CCC(=O)Nc1ccc(S(=O)(=O)Nc2nccs2)cc1
inactive: [1] -18% | [2] -36.2% | [3] -16.5% | [4] -17.9% | [5] -18.3% | [6] -14.6%

Clc1ccc(N=Cc2ccccc2)cn1
inactive: [1] -13.6% | [2] 22.1% | [3] 37% | [4] -14.4% | [5] 6.55% | [6] 47.4%

FC(F)(F)C(Cl)=C(Cl)Cl
inactive: [1] -1.8% | [2] -38.5% | [3] 14.5% | [4] 20.1% | [5] -13.7% | [6] -1.75%

NC(N)=NS(=O)(=O)c1ccc(N)cc1
inactive: [1] 45% | [2] 23.9% | [3] 26.4% | [4] 14.3% | [5] 13.3% | [6] 13%

COc1ccc(C(C#N)N2CCCCC2)cc1 (stereo unspecified)
inactive: [1] 21.6% | [2] -6.25% | [3] -13.5% | [4] 22.1% | [5] 7.05% | [6] 0.4%

COC(=O)CC(c1ccccc1)N1CCOCC1 (stereo unspecified)
inactive: [1] -12.3% | [2] 19.4% | [3] -10.2% | [4] -20.4% | [5] 7.35% | [6] 12.8%

O=C(CCCCCCCCC(=O)NC1CCCCC1)NC1CCCCC1
inactive: [1] -13.2% | [2] -26.5% | [3] -21.6% | [4] -20.8% | [5] -19% | [6] -5.4%

O/N=C1\CCCCC1C(NO)c1ccccc1 (stereo unspecified)
inactive: [1] 2.4% | [2] -4.25% | [3] -7.9% | [4] -16.4% | [5] -12.2% | [6] 9.35%

CC(C)=C/C(CC(O)(C(F)(F)F)C(F)(F)F)=N\O
inactive: [1] -17.2% | [2] 4.45% | [3] -6.5% | [4] 18.4% | [5] -15.8% | [6] -13.3%

Cc1nnc2n(c1=O)CCN2C
inactive: [1] -1.65% | [2] 0.1% | [3] 12.3% | [4] -4.4% | [5] 7.8% | [6] 26.2%

CC(=O)OC(c1ccc2c(c1)OCO2)C(C)(C)C (stereo unspecified)
inactive: [1] 17% | [2] 14.9% | [3] -7.3% | [4] -33.5% | [5] 8.7% | [6] 7.9%

CCCCCCCCCCCC(=O)OCc1ccccc1
inactive: [1] -3.9% | [2] 17.8% | [3] 3.1% | [4] 18.2% | [5] -3.5% | [6] 25.8%

Cc1sc2nc3n(c(=O)c2c1C)N=CN(c1ccccc1)C3
inactive: [1] 3% | [2] 4% | [3] 2.1% | [4] -12.8% | [5] -3.5% | [6] -16.7%

COC(=O)NC1=Nc2ccc(Cl)cc2NS1
inactive: [1] 2.4% | [2] -10.2% | [3] -25.1% | [4] 2.05% | [5] 22.1% | [6] -4.65%

Cn1c2ccccc2n2c(=O)c(-c3ccc(Cl)cc3)nnc12
inactive: [1] -4.95% | [2] 10.9% | [3] -5.15% | [4] -6.15% | [5] -11.2% | [6] -35.4%

CC(=O)Nc1ccc(C2CCCC2)cc1Br
inactive: [1] -3.05% | [2] -2.15% | [3] 0% | [4] -39.8% | [5] -12.2% | [6] -4.45%

Nc1c(Cl)ncnc1NCCCCCO
inactive: [1] -5.35% | [2] -4% | [3] -8.75% | [4] -23.7% | [5] -6.95% | [6] -1.95%

CC1(C2c3ccccc3CC2OC2CCCCO2)CO1 (stereo unspecified)
inactive: [1] -8.35% | [2] -10.6% | [3] -9.5% | [4] -10.2% | [5] -5.75% | [6] 2.35%

C=CCNc1nc2c(s1)CCc1cc(OC)c(OC)cc1-2
inactive: [1] 30.1% | [2] 10.6% | [3] 12% | [4] 29.4% | [5] 15.2% | [6] 61.6%

CC1(C)C(=NNC(=O)C[N+](C)(C)C)C(C)(C)C1=NNC(=O)C[N+](C)(C)C
inactive: [1] -0.4% | [2] -11.9% | [3] -32.9% | [4] -46.4% | [5] -0.15% | [6] -13.5%

C/C(N=NS(=O)(=O)c1ccccc1)=C1\C=CC=CN1O
inactive: [1] -7.9% | [2] -1.5% | [3] -4.55% | [4] 2.5% | [5] 12.9% | [6] -9%

COC(=O)c1ccc(Cl)c(Cl)c1Cl
inactive: [1] -3.6% | [2] -7.35% | [3] -19.6% | [4] -11.8% | [5] 6.1% | [6] -26.3%

CCC(C)CCC(N)C(=O)O (stereo unspecified)
inactive: [1] 2.3% | [2] 11.4% | [3] -3.95% | [4] -0.1% | [5] 2% | [6] 1.75%

CCOC(=O)COc1ccc(Cl)cc1CCl
inactive: [1] 3.2% | [2] 6.4% | [3] -10.4% | [4] -10.9% | [5] 21.9% | [6] 1.65%

CC(=O)OCC1OC(n2nnc3c(=O)n(C)c(=O)[nH]c32)C(OC(C)=O)C(OC(C)=O)C1OC(C)=O (stereo unspecified)
inactive: [1] 9.45% | [2] 16.1% | [3] 13.8% | [4] 4% | [5] 8.9% | [6] 29.4%

CC1CC(OC(=O)c2ccccc2)CCC1=O (stereo unspecified)
inactive: [1] -5.6% | [2] -2.85% | [3] -7.65% | [4] 14.5% | [5] 15.6% | [6] -7.8%

Cc1cc(Cl)c(Cl)cc1N
inactive: [1] -11.6% | [2] -7.2% | [3] 5.6% | [4] -9.65% | [5] 12.1% | [6] 12.4%

O=C(CCCn1ccnc1[N+](=O)[O-])NCCn1cnc([N+](=O)[O-])c1
inactive: [1] 8.9% | [2] 29.6% | [3] 5.2% | [4] 5.75% | [5] -9.4% | [6] 61%

CC1(C)C2CCC(C2)C1/C=C1/SC(=S)NC1=O (stereo unspecified)
inactive: [1] -6.2% | [2] -1.55% | [3] 1.55% | [4] 49% | [5] 17.8% | [6] 2.85%

O=C1c2cscc2C(=O)c2c(OCc3ccccc3)ccc(OCc3ccccc3)c21
inactive: [1] 3.7% | [2] 6.65% | [3] -7.45% | [4] -5.3% | [5] 1.95% | [6] 7.4%

C1CCC(CN2CCN(CC3CCCCO3)CC2)OC1 (stereo unspecified)
inactive: [1] -2.4% | [2] -11.5% | [3] -1.05% | [4] -41.8% | [5] 0.25% | [6] 3.05%

CC1(c2ccccc2)CCC(=O)NC1 (stereo unspecified)
inactive: [1] -0.15% | [2] -37.5% | [3] -2.1% | [4] 8.45% | [5] -7.25% | [6] 11.6%

COC(=O)C1=C(O)/C(=C\c2ccccc2)NC1=O
inactive: [1] 9.35% | [2] -11.3% | [3] -12.9% | [4] -40.4% | [5] -17.8% | [6] -5.7%

CC(Br)CCl (stereo unspecified)
inactive: [1] 26.4% | [2] 17.1% | [3] 22.1% | [4] 2.1% | [5] 14.4% | [6] 39.2%

Cc1ccnc(NC(=O)Nc2ccc(C)cc2[N+](=O)[O-])c1
inactive: [1] 18.4% | [2] 26.7% | [3] 20.4% | [4] 8.35% | [5] 18.1% | [6] 24%

CCOC(=O)C(C)(Cc1cccc2ccccc12)C(=O)OCC
inactive: [1] -33.6% | [2] -19.3% | [3] 5.1% | [4] -54.2% | [5] 29.8% | [6] -24.9%

Source: PubChem BioAssay (NCI)
